The source made the active and inactive calls. How the source made its calls: active means hit-call score of the fitted dose curve at least 0.9, where 1 is the maximum; inactive means score below 0.9.
How the values were obtained:
Settings in all cases: mRNA level, 48 h; actives raise or lower the signal
[1] = read-out: Bcl-2 (BAD) gene, BAD (gene 572); assay: LTEA_HepaRG_BAD: Life Technologies and Expression Analysis (LTEA) Assay for Bcl-2 (BAD) gene using HepaRG (AID 2283469)
Method in brief: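 BAD transcript change, measured by qRT-PCR against three housekeeping genes and fitted in both directions relative to 0.5% DMSO, after 48 h chemical treatment of human HepaRG liver cells at concentrations up to 100 uM.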

[2] = read-out: Bcl-2 (BAX) gene, BAX (gene 581); assay: LTEA_HepaRG_BAX: Life Technologies and Expression Analysis (LTEA) Assay for Bcl-2 (BAX) gene using HepaRG (AID 2283470)
Method in brief: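 Concentration-response endpoint fitted in both directions relative to 0.5% DMSO vehicle. Human HepaRG cultures receive test chemicals for 48 h at up to 100 uM; BAX mRNA is quantified by qRT-PCR against housekeeping genes.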

[3] = read-out: Alpha-fetoprotein (AFP) gene, AFP (gene 174); assay: LTEA_HepaRG_AFP: Life Technologies and Expression Analysis (LTEA) Assay for Alpha-fetoprotein (AFP) gene using HepaRG (AID 2283472)
Method in brief: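 After a 48 h plating period, cells are moved to serum-free induction medium and dosed in duplicate (100 uM maximum, half-log dilutions, 0.5% DMSO) for another 48 h. Total RNA goes to TaqMan qRT-PCR; AFP signal is housekeeping-normalized.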

[4] = read-out: Apolipoprotein A-V (APOA5) gene, APOA5 (gene 116519); assay: LTEA_HepaRG_APOA5: Life Technologies and Expression Analysis (LTEA) Assay for Apolipoprotein A-V (APOA5) gene using HepaRG (AID 2283474)
Method in brief: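 Human liver HepaRG cells are treated 48 h with test chemicals (100 uM top, half-log dilutions, 0.5% DMSO). APOA5 mRNA induction or loss is measured by qRT-PCR relative to vehicle.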

[5] = read-out: Apoptosis regulator Bcl-2 (Homo sapiens) (UniProt P10415); assay: LTEA_HepaRG_BCL2: Life Technologies and Expression Analysis (LTEA) Assay for Bcl-2 gene using HepaRG (AID 2283475);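 further: BCL2 transcript by TaqMan qRT-PCR normalised to ACTB GAPDH and POLR2A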
Method in brief: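 Expression change of BCL2 mRNA in HepaRG after 48 h dosing, quantified by TaqMan qRT-PCR against three endogenous controls. Concentration-response used eight points up to 100 uM, vehicle 0.5% DMSO.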

[6] = read-out: Bcl-2 (BID) gene, BID (gene 637); assay: LTEA_HepaRG_BID: Life Technologies and Expression Analysis (LTEA) Assay for Bcl-2 (BID) gene using HepaRG (AID 2283476)
Method in brief: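 Gain or loss of BID expression is fitted relative to 0.5% DMSO vehicle. Human HepaRG liver cells received a 48 h chemical exposure over an eight-point concentration range.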

[7] = read-out: Caspase-3 (Homo sapiens) (UniProt P42574); assay: LTEA_HepaRG_CASP3: Life Technologies and Expression Analysis (LTEA) Assay for cysteine-aspartic acid protease (CASP3) using HepaRG (AID 2283477)
Method in brief: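 In HepaRG liver cells dosed for 48 h at up to 100 uM (eight-point, duplicate), CASP3 expression changes are scored by qRT-PCR. Activity is fitted in both directions with 0.5% DMSO as baseline.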

[8] = read-out: Cytochrome P450 (CYP24A1), CYP24A1 (gene 1591); assay: LTEA_HepaRG_CYP24A1: Life Technologies and Expression Analysis (LTEA) Assay for Cytochrome P450 (CYP24A1) using HepaRG (AID 2283478)
Method in brief: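 Human liver HepaRG cultures receive each chemical for 48 h across an eight-point half-log series topping at 100 uM in 0.5% DMSO. Induction or suppression of CYP24A1 mRNA is scored relative to vehicle after housekeeping-gene normalization.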

[9] = read-out: Cytochrome P450 (CYP1A2), CYP1A2 (gene 1544); assay: LTEA_HepaRG_CYP1A2: Life Technologies and Expression Analysis (LTEA) Assay for Cytochrome P450 (CYP1A2) using HepaRG (AID 2283479);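 on AC50: TaqMan qRT-PCR transcript level normalized to ACTB GAPDH and POLR2A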
Method in brief: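 Assesses CYP1A2 mRNA in human HepaRG liver cells after 48 h chemical exposure at up to 100 uM. Values come from qRT-PCR with bidirectional curve fitting relative to DMSO.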

[10] = read-out: cysteine-aspartic acid protease (CASP8), CASP8 (gene 841); assay: LTEA_HepaRG_CASP8: Life Technologies and Expression Analysis (LTEA) Assay for cysteine-aspartic acid protease (CASP8) using HepaRG (AID 2283480)
Method in brief: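 HepaRG, 48 h exposure, duplicate wells; 8 conc, half-log from 100 uM, 0.5% DMSO. Serum-free induction medium. CASP8 mRNA by TaqMan qRT-PCR, norm. ACTB/GAPDH/POLR2A; gain/loss fitted vs DMSO.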

[11] = read-out: Cytochrome P450 (CYP2B6), CYP2B6 (gene 1555); assay: LTEA_HepaRG_CYP2B6: Life Technologies and Expression Analysis (LTEA) Assay for Cytochrome P450 (CYP2B6) using HepaRG (AID 2283481)
Method in brief: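 Using 48 h treatment of HepaRG cells in serum-free induction medium, concentrations spanned half-log steps from 100 uM in 0.5% DMSO vehicle. CYP2B6 mRNA induction or loss is scored by qRT-PCR against DMSO.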

[12] = read-out: Cytochrome P450 2C19 (Homo sapiens) (UniProt P33261); assay: LTEA_HepaRG_CYP2C19: Life Technologies and Expression Analysis (LTEA) Assay for CYP2C19 using HepaRG (AID 2283482)
Method in brief: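 Human HepaRG liver cells received test chemicals for 48 h (highest 100 uM, half-log dilutions in 0.5% DMSO). CYP2C19 mRNA induction or loss is read by multiplexed qRT-PCR and fitted in both directions versus vehicle.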

[13] = read-out: CYP2C8 (gene 1558); assay: LTEA_HepaRG_CYP2C8: Life Technologies and Expression Analysis (LTEA) Assay for CYP2C8 using HepaRG (AID 2283483)
Method in brief: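 CYP2C8 mRNA induction or loss, by qRT-PCR normalized to ACTB/GAPDH/POLR2A, is read in HepaRG cells after 48 h treatment. Concentrations run from 100 uM down in half-log dilutions, with 0.5% DMSO as vehicle and baseline.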

[14] = read-out: CYP2C9 (gene 1559); assay: LTEA_HepaRG_CYP2C9: Life Technologies and Expression Analysis (LTEA) Assay for CYP2C9 using HepaRG (AID 2283484)
Method in brief: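 Cells plated 48 h, switched to serum-free induction medium, then treated in duplicate for 48 h at eight concentrations (max 100 uM, 0.5% DMSO). RNA then analysed by qRT-PCR for CYP2C9; curves fitted in both directions relative to DMSO.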

[15] = read-out: CYP2E1 (gene 1571); assay: LTEA_HepaRG_CYP2E1: Life Technologies and Expression Analysis (LTEA) Assay for CYP2E1 using HepaRG (AID 2283485)
Method in brief: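 Differentiated HepaRG cells were treated in duplicate for 48 h with chemicals in 0.5% DMSO, from 100 uM downward in half-log dilutions. RNA was then analysed by qRT-PCR for CYP2E1 induction or loss.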

[16] = read-out: CYP4A11 (gene 1579); assay: LTEA_HepaRG_CYP4A11: Life Technologies and Expression Analysis (LTEA) Assay for CYP4A11 using HepaRG (AID 2283486)
Method in brief: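 Readout is CYP4A11 mRNA induction or suppression (qRT-PCR, ACTB/GAPDH/POLR2A normalization) in human HepaRG cells after 48 h chemical treatment, concentrations to 100 uM in 0.5% DMSO, fitted bidirectionally against vehicle.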

[17] = read-out: Cytochrome P450 3A4 (Homo sapiens) (UniProt P08684); assay: LTEA_HepaRG_CYP3A4: Life Technologies and Expression Analysis (LTEA) Assay for CYP3A4 using HepaRG (AID 2283487)
Method in brief: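 HepaRG, 48 h exposure, 8-pt CRC from 100 uM (half-log), 0.5% DMSO, duplicates; serum-free induction medium. Readout: CYP3A4 mRNA, qRT-PCR, ACTB/GAPDH/POLR2A normalization. Bidirectional fit vs DMSO.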

[18] = read-out: DNA damage-inducible transcript 3 (DDIT3), DDIT3 (gene 1649); assay: LTEA_HepaRG_DDIT3: Life Technologies and Expression Analysis (LTEA) Assay for DNA damage-inducible transcript 3 (DDIT3) using HepaRG (AID 2283488)
Method in brief: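 Changes in DDIT3 transcript, in either direction relative to 0.5% DMSO vehicle, were quantified by TaqMan qRT-PCR after 48 h chemical exposure of HepaRG cells at 8 concentrations, maximum 100 uM.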

[19] = read-out: BCL2L11 (gene 10018); assay: LTEA_HepaRG_BCL2L11: Life Technologies and Expression Analysis (LTEA) Assay for Bcl-2 (BCL2L11) gene using HepaRG (AID 2283473)
Method in brief: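 Cells were plated, cultured 48 h, switched to serum-free induction medium, then dosed in duplicate for 48 h at eight half-log concentrations up to 100 uM. Lysates underwent RNA isolation and TaqMan qRT-PCR; gain or loss versus DMSO was fitted.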

[20] = read-out: adenosine kinase (ADK) gene, ADK (gene 132); assay: LTEA_HepaRG_ADK: Life Technologies and Expression Analysis (LTEA) Assay for adenosine kinase (ADK) gene using HepaRG (AID 2283471)
Method in brief: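 Read-out is ADK transcript level measured by qRT-PCR and normalised to three housekeeping genes. Cells are human HepaRG, dosed for 48 h at up to 100 uM in 0.5% DMSO. Gain or loss of signal is fitted against DMSO controls.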

Measured: AC50

Cytochrome P450 2C19 (Homo sapiens), sequence (P33261 whole entry, looked up): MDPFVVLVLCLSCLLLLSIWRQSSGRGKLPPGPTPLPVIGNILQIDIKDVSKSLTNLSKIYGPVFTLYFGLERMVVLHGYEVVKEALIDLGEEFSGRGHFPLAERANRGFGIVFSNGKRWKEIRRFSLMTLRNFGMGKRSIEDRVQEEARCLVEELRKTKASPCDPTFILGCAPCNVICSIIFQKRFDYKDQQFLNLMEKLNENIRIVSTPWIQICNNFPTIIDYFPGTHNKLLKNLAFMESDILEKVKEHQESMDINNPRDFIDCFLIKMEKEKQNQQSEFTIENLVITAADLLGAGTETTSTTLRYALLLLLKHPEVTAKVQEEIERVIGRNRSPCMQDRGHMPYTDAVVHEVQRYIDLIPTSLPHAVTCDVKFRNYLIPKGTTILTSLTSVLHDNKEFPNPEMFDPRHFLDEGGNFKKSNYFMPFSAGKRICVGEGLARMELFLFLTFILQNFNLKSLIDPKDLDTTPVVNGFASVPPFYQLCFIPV
Cytochrome P450 3A4 (Homo sapiens), sequence (P08684 whole entry, looked up): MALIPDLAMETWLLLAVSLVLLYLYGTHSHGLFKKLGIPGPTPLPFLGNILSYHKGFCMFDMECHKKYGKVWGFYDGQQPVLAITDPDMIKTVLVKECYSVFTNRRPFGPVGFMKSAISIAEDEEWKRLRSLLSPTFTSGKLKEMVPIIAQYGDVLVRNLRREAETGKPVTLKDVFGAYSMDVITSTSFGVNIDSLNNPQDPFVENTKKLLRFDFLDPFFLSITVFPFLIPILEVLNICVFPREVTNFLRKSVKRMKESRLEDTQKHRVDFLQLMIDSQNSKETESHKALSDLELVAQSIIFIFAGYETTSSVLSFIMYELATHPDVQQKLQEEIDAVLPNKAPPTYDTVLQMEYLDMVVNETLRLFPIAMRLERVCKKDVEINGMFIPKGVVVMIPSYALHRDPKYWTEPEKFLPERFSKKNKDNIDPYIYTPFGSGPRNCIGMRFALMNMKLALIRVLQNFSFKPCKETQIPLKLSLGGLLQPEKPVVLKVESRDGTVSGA
Apoptosis regulator Bcl-2 (Homo sapiens), sequence (P10415 whole entry, looked up): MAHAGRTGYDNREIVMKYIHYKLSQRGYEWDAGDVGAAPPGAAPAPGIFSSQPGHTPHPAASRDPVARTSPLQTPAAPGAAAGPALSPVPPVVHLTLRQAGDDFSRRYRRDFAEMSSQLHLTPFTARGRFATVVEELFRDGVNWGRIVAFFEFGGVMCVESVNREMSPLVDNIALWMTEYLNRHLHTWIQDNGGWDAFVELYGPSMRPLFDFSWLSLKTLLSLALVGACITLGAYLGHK
Caspase-3 (Homo sapiens), sequence (P42574 whole entry, looked up): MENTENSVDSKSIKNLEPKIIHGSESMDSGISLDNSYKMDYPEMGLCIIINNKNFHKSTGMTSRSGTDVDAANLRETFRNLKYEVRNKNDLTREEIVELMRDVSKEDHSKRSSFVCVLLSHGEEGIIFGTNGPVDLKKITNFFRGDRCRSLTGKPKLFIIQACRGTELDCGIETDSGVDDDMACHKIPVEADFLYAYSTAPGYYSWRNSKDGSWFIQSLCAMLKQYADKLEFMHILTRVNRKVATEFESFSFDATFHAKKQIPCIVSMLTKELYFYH

ClC(Cl)(Cl)c1ccccc1
not listed: [19] | [20]
inactive: all other assays above

O=[N+]([O-])c1ccc(Cl)c(Cl)c1
active: [9] 1.36 µM
not listed: [19] | [20]
inactive: all other assays above

ClC(Cl)c1ccccc1
active: [11] 22.8 µM
not listed: [20]
inactive: all other assays above

CN(C)C(=O)Cl
not listed: [19] | [20]
inactive: all other assays above

CCOc1ccc(C(C)(C)COCc2cccc(Oc3ccccc3)c2)cc1
active: [9] 28 µM | [11] 0.63 µM | [12] 4.25 µM | [13] 3.05 µM | [15] 26 µM | [16] 61.5 µM | [17] 4.91 µM
not listed: [19] | [20]
inactive: all other assays above

CCCCN(CCCC)SN(C)C(=O)Oc1cccc2c1OC(C)(C)C2
active: [11] 6.66 µM | [12] 16.7 µM | [15] 41.5 µM | [17] 8.27 µM
not listed: [19] | [20]
inactive: all other assays above

c1cc2c3c(cccc3c1)CC2
active: [11] 50 µM | [15] 0.391 µM
not listed: [19] | [20]
inactive: all other assays above

c1nc[nH]n1
active: [1] 0.105 µM | [4] 0.112 µM | [6] 0.0897 µM | [8] 0.185 µM | [9] 0.109 µM
not listed: [19]
inactive: all other assays above

CSC(C)(C)C=NO
not listed: [19] | [20]
inactive: all other assays above

Cc1cccc(N)c1
active: [9] 50.2 µM
not listed: [19]
inactive: all other assays above

Source: PubChem BioAssay (EPA / NIEHS)
